Reference: PMC4336329 (PLoS ONE, 2015)
Screen size: about 310,000 compounds; about 14,000 (4.5%) showed an effect of 50% or more. Effects have a minus sign here. The full list was thinned out, with strong results kept by preference.

Each molecule was assayed against human ether-à-go-go-related gene (hERG) potassium channel (human, UniProt Q12809) (assay: primary screen, population patch clamp on CHO cells stably expressing hERG; higher = less effect of the substance).
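Further: peak tail current of the secondary pulse compared with the same well before compound.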

Sequence of human ether-à-go-go-related gene (hERG) potassium channel (Q12809 whole entry, looked up): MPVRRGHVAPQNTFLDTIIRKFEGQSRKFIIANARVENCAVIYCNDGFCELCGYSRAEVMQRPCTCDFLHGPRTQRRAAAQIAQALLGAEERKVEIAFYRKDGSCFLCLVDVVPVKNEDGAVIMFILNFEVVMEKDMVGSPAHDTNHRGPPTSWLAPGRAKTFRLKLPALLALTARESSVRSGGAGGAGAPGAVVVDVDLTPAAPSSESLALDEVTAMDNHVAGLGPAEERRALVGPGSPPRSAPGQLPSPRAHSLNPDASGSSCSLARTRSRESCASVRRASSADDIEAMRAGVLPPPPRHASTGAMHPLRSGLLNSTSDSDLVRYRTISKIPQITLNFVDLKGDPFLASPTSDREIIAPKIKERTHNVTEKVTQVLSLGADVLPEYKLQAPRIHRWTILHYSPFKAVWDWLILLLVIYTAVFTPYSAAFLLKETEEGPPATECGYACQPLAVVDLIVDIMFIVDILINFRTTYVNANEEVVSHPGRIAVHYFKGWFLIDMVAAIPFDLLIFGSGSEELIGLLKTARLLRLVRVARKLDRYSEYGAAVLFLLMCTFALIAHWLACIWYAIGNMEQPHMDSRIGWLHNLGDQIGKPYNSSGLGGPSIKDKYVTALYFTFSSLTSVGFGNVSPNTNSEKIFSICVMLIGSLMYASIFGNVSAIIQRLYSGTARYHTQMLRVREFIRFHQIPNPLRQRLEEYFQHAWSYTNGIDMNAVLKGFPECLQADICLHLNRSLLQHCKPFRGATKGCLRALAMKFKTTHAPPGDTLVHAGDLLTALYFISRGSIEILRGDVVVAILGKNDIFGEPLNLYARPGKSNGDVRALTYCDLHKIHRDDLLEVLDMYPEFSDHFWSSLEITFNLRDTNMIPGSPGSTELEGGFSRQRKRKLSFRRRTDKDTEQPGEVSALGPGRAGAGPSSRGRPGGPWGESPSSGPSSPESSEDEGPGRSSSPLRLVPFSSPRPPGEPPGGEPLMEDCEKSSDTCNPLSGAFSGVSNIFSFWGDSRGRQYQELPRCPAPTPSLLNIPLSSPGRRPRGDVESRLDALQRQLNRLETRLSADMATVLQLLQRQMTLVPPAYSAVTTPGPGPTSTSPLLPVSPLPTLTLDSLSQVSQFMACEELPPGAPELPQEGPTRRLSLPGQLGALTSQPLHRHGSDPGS

SMILES | hERG current change (%, negative = inhibition) at 10uM
Cc1nc2c(nnn2Cc2ccccc2)c(=O)n1-c1ccccc1 | 0.475%
Cc1cc(C)n(CCC(=O)Nc2cccc(F)c2)n1 | 5.83%
O=S(=O)(NCC(c1ccc2c(c1)OCO2)N1CCOCC1)c1ccc(Br)cc1 (centres unmarked) | -16%
O=c1cccc2n1CC1CC2CN(c2ncnc3c2cnn3-c2ccc(Cl)cc2)C1 (centres unmarked) | -62.1%
COc1cc(C(C)=O)ccc1OCC(O)CN1CCN(c2cc(C)cc(C)c2)CC1 (centres unmarked) | -56.2%
O=C(CN(Cc1ccccc1)C(=O)c1ccco1)NCc1ccc(F)cc1 | -31.6%
Cc1ccccc1NC(=O)CSc1nc(N)c(C#N)cc1C#N | 0.675%
Cc1cccc(C)c1NC(=S)N(CCN1CCCCCC1)Cc1ccco1 | -34.9%
CCSc1nnc(-c2cccc(S(=O)(=O)N(C)C)c2)n1-c1cc(OC)ccc1OC | -49.8%
c1cc(-c2ccncc2)ccn1 | 20.9%
Cc1ccc(C2=CC(c3ccc(C)cc3)n3ncnc3N2)cc1 (centres unmarked) | -17.6%
Cc1ccc(C2=NN(CCC(=O)NCCCN3CCOCC3)C(=O)CC2)cc1 | -52.3%
COc1ccc(Cl)cc1NC(=O)COc1cccc(-n2cnnn2)c1 | 10.3%
C/C(=N\NC(=O)C1CC1)c1ccc(N2CCOCC2)cc1 | -0.403%
OC1CCCN(Cc2nc(Cc3ccccc3Cl)no2)C1 (centres unmarked) | 9.94%
Br.O=C(CN1C2=NCCN2c2ccccc21)c1ccc(Br)cc1 | -67.6%
O=C(O)/C(=C\c1ccccc1)c1ccccc1 | -0.424%
C=CCN(CC=C)C(=S)Nc1ccc(OC)c(OC)c1 | 10.3%
COc1ccc2nc(C)c3c(c2c1)OC(C(C)(Cl)Br)C3 (centres unmarked) | -34%
CCc1ccc(CN2CCN(C(=O)c3ccco3)CC2)cc1.O=C(O)C(=O)O | -23.8%
O=c1c2cc(NC(=S)NC3CCCC3)ccc2nc2n1CCCCC2 | -59.6%

SMILES | hERG current change (%, negative = inhibition) at 10uM
O=C1CCN(Cc2ccc(Br)cc2)CCN1[C@H](CO)c1ccccc1 | -3.45%
CC1=C(C(N)=O)C(c2cccs2)n2nc(-c3cccc(Cl)c3)nc2N1 (centres unmarked) | -24.9%
Cc1ccc(-c2cn(C[C@H]3CC[C@@H]([C@@H]4CC[C@H](Cn5cc(-c6ccc(C)cc6)nn5)O4)O3)nn2)cc1 | -7.99%
Oc1ccc(Br)cc1-c1cc(-c2ccc(Cl)cc2)n[nH]1 | 7.99%
Fc1ccc(CN2CCN(c3ncnc4scc(-c5ccc(F)cc5)c34)CC2)cc1 | 5.9%
COc1ccc(-c2nn(C)c(=O)c3ccccc23)cc1NC(=O)Cn1nc(-c2ccccc2)c2ccccc2c1=O | 5.06%
CCN1CCN(c2nc(Nc3ccccc3F)nc(N)c2[N+](=O)[O-])CC1 | -56.6%
CCCCN(C(=O)c1ccc(S(=O)(=O)N2CCC(C)CC2)cc1)C1CCS(=O)(=O)C1 (centres unmarked) | -53.2%
CN(CCO)c1nc(N)c2c(N)nc3c(c2c1C#N)CC(=O)N3C1CCCC1 | -63.5%
CCOC(=O)N1CCN(C(=O)C(NC(=O)c2ccc(CC)cc2)C(C)C)CC1 (centres unmarked) | -19.5%
Cc1ccnc(N2CCC(C(=O)NNC(=O)COc3cccc4ccccc34)CC2)n1 | 11.2%
COc1ccc(CNc2ccc3c(c2)nc(C)n3C)cc1OC | -17.1%
CS(=O)(=O)Nc1ccc(C2=NN(C(=O)C3CCCCC3)C(c3cccs3)C2)cc1 (centres unmarked) | -22.8%
COC(=O)C1CN(C(=O)C(C)Oc2cccc(C)c2C)c2ccccc2O1 (centres unmarked) | -8.63%
CC(C)Cc1ccc(CN2CCCC(NC(=O)CCN3CCCO3)C2)cc1 (centres unmarked) | -43.4%
OCC1(Cc2ccccc2C(F)(F)F)CCN(Cc2ccc3c(c2)CCO3)CC1 | -28.7%
COc1ccc(Oc2coc3c(CN(C)C)c(O)ccc3c2=O)cc1 | 17.7%
CCn1nc(C)c(/C=N/NC(=O)c2nc3nc(C)cc(C)n3n2)c1C | 14.1%
CC1CN(CCOCCOc2ccccc2-c2ccccc2)CC(C)O1.O=C(O)C(=O)O (centres unmarked) | -13.5%
O=C(Nc1ccc2c(c1)OCO2)C1CCCCC1 | 0.102%
CC1=C(C(N)=O)C(c2ccccc2[N+](=O)[O-])n2ncnc2N1 (centres unmarked) | 7.69%

SMILES | hERG current change (%, negative = inhibition) at 10uM
COc1ccc(C(CNC(=O)c2oc3ccc(Br)cc3c2C)N2CCCCC2)cc1 (centres unmarked) | -13.3%
CCC(=O)NC1CC2CCCC(C1)N2Cc1ccc(C)cc1 (centres unmarked) | -37.4%
CCOP(=O)(OCC)c1nc(-c2ccccc2)oc1N1CCCCC1 | 4.4%
CC1Cc2ccccc2N1C(=O)COC(=O)C1=COCCO1 (centres unmarked) | -7.1%
CCOC(=O)N1CCN(Cc2nc(-c3ccc(OC)cc3)no2)CC1 | -4.74%
CN1CCN(CCC(=O)Nc2cccc(Br)c2)CC1 | -19%
Cc1ccccc1-c1nn(-c2ccccc2)cc1C(=O)NCC(c1ccco1)N1CCCC1 (centres unmarked) | -14.3%
O=[N+]([O-])c1ccc(OCCCCN2CCCCC2)cc1 | -69.4%
CCCCn1c(=O)[nH]c(=O)c2c1nc(-c1ccc(C(F)(F)F)cc1)n2C | 3.8%
CCN(CC)S(=O)(=O)c1ccc(S(=O)(=O)N(CC(=O)Nc2ccccc2)CC2CCCO2)cc1 (centres unmarked) | -18.6%
CSCCC(NS(=O)(=O)c1ccccc1)C(=O)OC(C)C(=O)Nc1ccc(Cl)cn1 (centres unmarked) | -58.8%
CCOC(=O)c1[nH]c2cc(OC)c(OC)cc2c1NC(=O)c1ccc2c(c1)OCO2 | -4.45%
O=C(Nc1ccccc1C(=O)N1CCCCC1)c1ccccc1C(F)(F)F | 27.6%
CCOC(=O)c1c(C)n(CCN2CCN(C)CC2)c2ccc(OC)cc12.Cl | -20.2%
Cc1ccc(S(=O)(=O)N(C)c2nc3ccccc3[nH]c2=S)cc1 | 4.41%
Br.Cc1ccc(C2=CSC3=NCCN23)cc1 | -4.96%
Cc1cc(C)n(CCN(C)C(=O)CCc2nnc(CCC3CCCCC3)o2)n1 | -4.29%
CCN(CC)CCC(c1ccc2c(c1)OCO2)c1c(O)cc(OC)cc1OC (centres unmarked) | -73.4%
Cc1ccc(NC(=O)c2cc3ccccc3o2)cc1Cl | 19.7%
COC(=O)c1ccc(C(=O)OC)c(NC(=S)N2CCN(c3ccccc3)CC2)c1 | -19.1%
